# Reference: article PMC7819943, “Rice protein-binding microarrays: a tool to detect cis-acting elements near promoter regions in rice”
# In all, about 39,000 sequences were measured (“fluorescence intensity (a.u.)”: median about 4,300, highest 2% from about 39,000 on). Many of the other results were omitted from the sample, so the highest values are more common in it than they were.
# Molecular target: T1, OsSMF1 (Oryza sativa, UniProt Q6ZLB0 1-436)
# T1 sequence: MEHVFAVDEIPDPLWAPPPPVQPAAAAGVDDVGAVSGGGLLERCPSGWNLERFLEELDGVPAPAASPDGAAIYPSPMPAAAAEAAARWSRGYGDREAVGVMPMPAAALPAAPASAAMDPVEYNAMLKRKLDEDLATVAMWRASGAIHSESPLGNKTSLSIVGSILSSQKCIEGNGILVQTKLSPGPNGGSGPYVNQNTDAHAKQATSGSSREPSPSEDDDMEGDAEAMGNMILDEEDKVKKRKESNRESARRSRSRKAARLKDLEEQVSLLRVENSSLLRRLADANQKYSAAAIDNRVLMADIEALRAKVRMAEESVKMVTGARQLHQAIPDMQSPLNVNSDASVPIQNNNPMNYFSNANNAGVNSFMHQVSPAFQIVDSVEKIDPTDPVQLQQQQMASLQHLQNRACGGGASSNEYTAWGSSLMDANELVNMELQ
# Experiment: protein-binding microarray (RPBM); PBS, 2% BSA, 51.3 ng/ul salmon testes DNA, 50 uM zinc acetate, 200 nM TF, 25 C, 1 h; high values mean tight binding
# Details: protein: recombinant; tags: N-terminal polyhistidine and DsRed monomer fusion (pET32a); chain copies: 2; label: CyDye5-dUTP incorporated in the synthesized complementary strand; 3' TTTTT single-stranded linker to array surface; dsDNA, one strand shown
# In short: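 Per-feature fluorescence intensity (arbitrary units), read on an Axon 4000B scanner, is the binding signal. Transcription factors carrying an N-terminal polyhistidine tag and DsRed fusion were expressed in E. coli BL21-CodonPlus and purified on Ni–NTA. A custom Agilent array, made double-stranded by primer extension with Cy5-dUTP and blocked with 2% BSA, was incubated with 200 nM protein in PBS, 2% BSA, salmon testes DNA and 50 µM zinc acetate at 25 °C for 1 h and then washed.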
row,Sequence,binding signal
1,AACCAGCCACGTAGGCGCCACGTCAGCCAAAACTGCTATCCGGAGTCACCTAGTGCAG,35900 fluorescence intensity (a.u.)
2,AACTTCTCAATGTGTGGCCCCGAGCTGTGGCTTCACAGCTCGGAGTCACCTAGTGCAG,63300 fluorescence intensity (a.u.)
3,AACCACCCTCCGCCGCCGCCGCCGCTCGCCGTAGTCACCTCGGAGTCACCTAGTGCAG,3180 fluorescence intensity (a.u.)
4,GGGCCTCCCCTCCTCCCTTCGCTGGCGAGAGGACGGAGACCGGAGTCACCTAGTGCAG,3400 fluorescence intensity (a.u.)
5,GAAGTGCCACGTAAGCACCACATCAATGCCACGTCAGATGCGGAGTCACCTAGTGCAG,38800 fluorescence intensity (a.u.)
6,ATATTTAACAACGGATCAAATGATAGGAAAATAATTAATACGGAGTCACCTAGTGCAG,4700 fluorescence intensity (a.u.)
7,TAACATAGTTGATATTGTTTAATGTCATGACAAAGAATGACGGAGTCACCTAGTGCAG,3580 fluorescence intensity (a.u.)
8,TCTGTTTAGTTACATCACTGATGGTCTTGATTTCGCAGTGCGGAGTCACCTAGTGCAG,4040 fluorescence intensity (a.u.)
9,GAGCTCCGCCAGTACGAGTACAGACCCAGCTTCGCCGGCGCGGAGTCACCTAGTGCAG,3580 fluorescence intensity (a.u.)
10,TGCACGCTGCGGCGTACGTCGCGTGCGCACACGGGAATTTCGGAGTCACCTAGTGCAG,3190 fluorescence intensity (a.u.)
11,AAGCTTACAACATGTTCTATAATTTATTTAATTCTACAAACGGAGTCACCTAGTGCAG,45700 fluorescence intensity (a.u.)
12,TTTTGCTTAGCTGTTCTGTAATTGTCGATTTGAATTGGATCGGAGTCACCTAGTGCAG,3500 fluorescence intensity (a.u.)
13,CGCCGAGCTGCCACGCTCGCGTCGCGTCCAGATGCGCGCGCGGAGTCACCTAGTGCAG,3680 fluorescence intensity (a.u.)
14,GGATAAGTGCCCCTACCAATAGGTGGACCCTTGTCACTGGCGGAGTCACCTAGTGCAG,19300 fluorescence intensity (a.u.)
15,GCTATAATATATTGCAGCAGCAGCAGCAGTGGTGGTGGTGCGGAGTCACCTAGTGCAG,3360 fluorescence intensity (a.u.)
16,CCGTTTCCGAATCTCGAGGCGCAAGAGGCCATCGAACGGCCGGAGTCACCTAGTGCAG,38300 fluorescence intensity (a.u.)
17,CGTGTCCTAATCACCTTGCTTACGTGGCACTTGCCGATTCCGGAGTCACCTAGTGCAG,43900 fluorescence intensity (a.u.)
18,ACTTCACCAGTTCACCACCGTGGCACTCCCTGGGACTGAACGGAGTCACCTAGTGCAG,3640 fluorescence intensity (a.u.)
19,ATAGCCCGTCCTCTTCATGGACCACGGTGTACAGCTTGCTCGGAGTCACCTAGTGCAG,3980 fluorescence intensity (a.u.)
20,GCCATCTGACAACCAGTAAATGTACTGTCCACCGGGCCAACGGAGTCACCTAGTGCAG,6470 fluorescence intensity (a.u.)
21,CTTCTTTCCCGCACGCGCGGCTCGCGCATGCATGCACGATCGGAGTCACCTAGTGCAG,15000 fluorescence intensity (a.u.)

row,Sequence,binding signal
1,GATCAATCATCCTTGTTCACAAGGCTGCCTGACATGGATGCGGAGTCACCTAGTGCAG,3730 fluorescence intensity (a.u.)
2,CAAATACTACATCACACAGGTCAGCAGAAATTTCACTCTTCGGAGTCACCTAGTGCAG,4100 fluorescence intensity (a.u.)
3,CGTACTCATCTCCTACACATCATCTCCAATTAATCTAATTCGGAGTCACCTAGTGCAG,3180 fluorescence intensity (a.u.)
4,ATGTCTCGTTATCTCCTAAACATGTCATTACACTGGAAACCGGAGTCACCTAGTGCAG,3240 fluorescence intensity (a.u.)
5,GGAGAGGGAGCGGGAGAGGGAGGATTGGAGGATGTGGGGACGGAGTCACCTAGTGCAG,15400 fluorescence intensity (a.u.)
6,ATTGTTTAGTATTGCGTTATGTTATGTTACTTTTGATACACGGAGTCACCTAGTGCAG,14400 fluorescence intensity (a.u.)
7,CTCCATTTTCTCCGGTTTTCGCCGCAGAGTAGGAGCTGAACGGAGTCACCTAGTGCAG,21400 fluorescence intensity (a.u.)
8,CCAGGATAAAATAAAGGTTGTATGTTACAAATGTTTGATCCGGAGTCACCTAGTGCAG,42200 fluorescence intensity (a.u.)
9,AATTATCTTGAAGCACCTCAACTCAACCTGATGTCATACACGGAGTCACCTAGTGCAG,4390 fluorescence intensity (a.u.)
10,GACACGTATGATTTGTGTGGTAGTACATAGCACGCACGCACGGAGTCACCTAGTGCAG,35800 fluorescence intensity (a.u.)
11,TTGTAGAAGTTGAATTTGGTTTTACATATTTGTGGAGTGACGGAGTCACCTAGTGCAG,61600 fluorescence intensity (a.u.)
12,CATGTTTGTGAAGTGACGTATTACATATTGATCTATTTGACGGAGTCACCTAGTGCAG,8700 fluorescence intensity (a.u.)
13,AAACATCATATCAAATCTTTGGACATAGGTATAGAATATTCGGAGTCACCTAGTGCAG,8890 fluorescence intensity (a.u.)
14,GGGTCATTTGTCCCTTTCTGGAATGAAGTGCTTTGTAAAACGGAGTCACCTAGTGCAG,33100 fluorescence intensity (a.u.)
15,ATCGATCGATCAATTGGCCAAGGCGGCAAACGGCGGCGGCCGGAGTCACCTAGTGCAG,4060 fluorescence intensity (a.u.)
16,AGGGGCCACACCGACCCTCCACGTCATCGTCCACGTCACCCGGAGTCACCTAGTGCAG,40900 fluorescence intensity (a.u.)
17,AATGAGATACTTAGACTTGTGAGGCCCGACGTGTCCAATCCGGAGTCACCTAGTGCAG,4470 fluorescence intensity (a.u.)
18,CTCTTCTCCACCTCAACATTTAGCCGGCTTATAGCTACTACGGAGTCACCTAGTGCAG,3960 fluorescence intensity (a.u.)
19,CTGTTGCCTACTCCCTCCTCAATCCTGCAGAAGTTTCTGACGGAGTCACCTAGTGCAG,3240 fluorescence intensity (a.u.)
20,AACATAATGTTTTAACTTAAACCTTAATAATGAAATTTCTCGGAGTCACCTAGTGCAG,3670 fluorescence intensity (a.u.)
21,CAGCAGCAACGAAATCAGAACGAGGCGCAGGAAGAAGAAACGGAGTCACCTAGTGCAG,28000 fluorescence intensity (a.u.)
